Test results published in ChEMBL document CHEMBL1201862, “PubChem BioAssay data set” (2004).
Out of some 400,000 compounds screened, about 2,100 (0.53%) were called active. About 14% were inconclusive and are not listed. How the calls were made is not given here. The sample as a whole holds a higher share of actives than the screen did.

Target: Ataxin-2 (Homo sapiens) (UniProt Q99700)
Assay: qHTS for Inhibitors of ATXN expression.
Assay type: functional

Sequence of Ataxin-2 (Homo sapiens) (Q99700 whole entry): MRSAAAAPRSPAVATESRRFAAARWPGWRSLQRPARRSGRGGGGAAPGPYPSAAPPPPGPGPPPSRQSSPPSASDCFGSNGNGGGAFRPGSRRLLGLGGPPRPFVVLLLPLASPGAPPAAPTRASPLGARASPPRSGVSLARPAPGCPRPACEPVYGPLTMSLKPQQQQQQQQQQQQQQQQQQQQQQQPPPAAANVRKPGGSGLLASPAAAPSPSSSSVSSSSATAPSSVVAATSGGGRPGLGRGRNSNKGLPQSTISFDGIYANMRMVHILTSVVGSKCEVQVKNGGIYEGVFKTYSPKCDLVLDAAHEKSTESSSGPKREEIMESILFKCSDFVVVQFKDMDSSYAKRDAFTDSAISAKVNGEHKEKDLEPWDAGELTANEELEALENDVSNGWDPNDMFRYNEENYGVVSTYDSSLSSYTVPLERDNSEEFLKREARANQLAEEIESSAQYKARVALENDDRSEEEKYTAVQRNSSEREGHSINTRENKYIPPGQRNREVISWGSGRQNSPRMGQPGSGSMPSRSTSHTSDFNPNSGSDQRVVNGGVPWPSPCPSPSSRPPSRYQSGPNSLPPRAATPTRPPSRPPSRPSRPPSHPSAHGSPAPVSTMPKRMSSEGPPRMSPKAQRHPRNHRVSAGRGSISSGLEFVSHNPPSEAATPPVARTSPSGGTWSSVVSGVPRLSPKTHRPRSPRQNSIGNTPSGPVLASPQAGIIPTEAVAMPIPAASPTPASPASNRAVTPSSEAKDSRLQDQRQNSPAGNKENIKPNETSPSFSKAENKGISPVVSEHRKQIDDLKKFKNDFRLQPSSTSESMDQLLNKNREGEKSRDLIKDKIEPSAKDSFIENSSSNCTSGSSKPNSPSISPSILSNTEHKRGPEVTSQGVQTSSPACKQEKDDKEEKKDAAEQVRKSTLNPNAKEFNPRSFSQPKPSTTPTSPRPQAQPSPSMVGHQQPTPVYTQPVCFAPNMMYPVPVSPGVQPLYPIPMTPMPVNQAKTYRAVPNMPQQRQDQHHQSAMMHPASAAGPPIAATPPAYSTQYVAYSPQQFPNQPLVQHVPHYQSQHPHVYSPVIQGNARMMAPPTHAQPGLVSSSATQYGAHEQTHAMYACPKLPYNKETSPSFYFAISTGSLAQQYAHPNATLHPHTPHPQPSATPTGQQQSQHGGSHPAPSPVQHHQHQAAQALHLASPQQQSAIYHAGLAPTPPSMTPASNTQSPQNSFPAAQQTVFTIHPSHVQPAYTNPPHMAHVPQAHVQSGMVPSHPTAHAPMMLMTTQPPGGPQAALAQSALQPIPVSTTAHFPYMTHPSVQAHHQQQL

Row | SMILES | Potency
1 | Cc1ccc(NC2=C(Cl)C(=O)c3ccccc3C2=O)cc1 | 28.2 µM (active)
2 | Cc1ccc(C)c(-n2c(=O)c(C#N)cc3c(=O)n4ccccc4nc32)c1 | inactive
3 | Cc1ccc(OCC(=O)N(Cc2ccco2)C2CCS(=O)(=O)C2)cc1C (configuration not stated) | inactive
4 | CN(C)CCN(C(=O)C1CCCCC1)c1nc2cc3c(cc2s1)OCCO3 | inactive
5 | CC(NC(=O)CNC(=O)C(Cc1ccccc1)NC(=O)OCc1ccccc1)C(N)=O (configuration not stated) | inactive
6 | O=C(NCCNc1ccc([N+](=O)[O-])cc1)c1cccc(Br)c1 | inactive
7 | COc1ccccc1Nc1nc2cc(C)ccc2cc1C#N | inactive
8 | COc1ccc(C2OC3=Nc4cc(C)c(C)cc4NC3=C2O)cc1 (configuration not stated) | inactive
9 | OCCN1CCN(c2ncnc3c2ncn3[C@H]2CN(Cc3ccc(-c4ccccc4)cc3)C[C@@H](CO)O2)CC1 | 39.8 µM (active)
10 | COc1ccc(-c2c(C)c3ccc(O)cc3oc2=O)cc1OC | inactive
11 | COc1cc2ccc(=O)oc2c(O)c1OCC=C(C)C | inactive
12 | COC(=O)C1=CN(Cc2cccs2)C=C(C(=O)OC)C1c1cccc(O)c1 | inactive
13 | CN(C)CC(O)c1ccc(C=Cc2ccc(Cl)cc2)cc1 (configuration not stated) | 31.6 µM (active)
14 | COc1ccc(C2C=C(C)Nc3nc4ccccc4n32)cc1 (configuration not stated) | inactive
15 | N#Cc1c(-c2ccccc2)cc(C2CC2)nc1SCC(=O)c1cccs1 | inactive
16 | O=S(=O)(CCSc1nc2ccccc2o1)c1nc2ccccc2s1 | 15.8 µM (active)
17 | CCC/C=C/c1ccc(CN2C(CC(C)C)C(=O)N(Cc3cn(CCC4OCCO4)nn3)CCS2(=O)=O)cc1 (configuration not stated) | 35.5 µM (active)
18 | CCOc1cccc(/C=N/NC(=O)CC2C(=O)NN=C2C)c1O (configuration not stated) | inactive
19 | Cc1c(-c2ccc(Cl)cc2)c(=O)oc2c(CN3CCCC3)c(O)ccc12 | inactive
20 | Cn1sc2ccccc2c1=O | 28.2 µM (active)
21 | COc1ccc(-c2cc(C(F)(F)F)n3ncc(C(=O)NCC4CCCO4)c3n2)cc1 (configuration not stated) | inactive
22 | O=C(CCl)/N=c1\sccn1Cc1ccccc1Cl | 31.6 µM (active)
23 | O=C(NCc1ccc2c(c1)OCO2)c1cccnc1Cl | inactive
24 | CN(CC(=O)Nc1cccc(C(F)(F)F)c1)S(=O)(=O)c1ccc2[nH]c3c(c2c1)CCCC3 | 35.5 µM (active)

Row | SMILES | Potency
25 | COCCCn1c(C)nnc1SCc1ccc(C(C)(C)C)cc1 | inactive
26 | Nc1nc(Sc2ccc([N+](=O)[O-])c3nonc23)c2nc[nH]c2n1 | 22.4 µM (active)
27 | COc1ccc(-c2sc(C(=O)c3ccc(Cl)cc3Cl)cc2CC(=O)O)cc1 | inactive
28 | COCc1nnc(NS(=O)(=O)c2ccc(OC)cc2)s1 | inactive
29 | CN1CCCC(OC(=O)c2cc(Cl)cc(Cl)c2)C1 (configuration not stated) | inactive
30 | O=C(Nc1ccccc1)N(C1=NCCC1)c1ccccc1 | inactive
31 | CC1CCN(Cc2c(O)ccc3c2O/C(=C\c2ccco2)C3=O)CC1 | inactive
32 | O=C(Cc1cccc2ccccc12)Nc1cc(C(=O)O)cc(C(=O)O)c1 | inactive
33 | N#Cc1c(N)n(-c2ccc(C(=O)O)cc2)c2nc3ccccc3nc12 | inactive
34 | NC1=Nc2cccc3cccc1c23 | inactive
35 | O=C1/C(=C/c2ccco2)SC(=S)N1CCC(=O)N1CCCCC1CCO (configuration not stated) | 17.8 µM (active)
36 | O=C(NC(=S)N1CCN(c2ccc(C(F)(F)F)cc2[N+](=O)[O-])CC1)c1cccs1 | 39.8 µM (active)
37 | Cc1cc(=O)oc2c3c(ccc12)OCN(Cc1ccc(Cl)cc1)C3 | inactive
38 | Oc1ncnc(O)c1C(c1ccc(F)cc1)c1c(O)ncnc1O | inactive
39 | O=C(N/N=C/c1cc(Br)c(O)c(Br)c1)c1cc2c(ccc3ccccc32)o1 | inactive
40 | OCCN(CCO)c1ccc(C(c2ccccc2Cl)c2ccc(N(CCO)CCO)cc2Cl)c(Cl)c1 | 39.8 µM (active)
41 | Cc1cc(-n2c(=O)c(C#N)cc3c(=O)n4cccc(C)c4nc32)no1 | inactive
42 | CCc1nnc(NC(=O)c2sc3nc4c(cc3c2N)CCCCC4)s1 | inactive
43 | CCCCC[C@H](O)/C=C/C1C(=O)C=C[C@H]1C/C=C\CCCC(=O)OC (some centres not stated) | 35.5 µM (active)
44 | Cc1ccc2nc(-c3ccccc3)c(Cc3cccc(F)c3)n2c1 | 31.6 µM (active)
45 | COc1ccc(-c2cc(-c3ccc(N)cc3)nc(N)c2C#N)cc1OC | inactive
46 | S=C(Nc1ccccc1)Nc1ccc2c[nH]nc2c1 | inactive
47 | O=C(OC1CCOC1=O)c1cc(-c2cccs2)nc2ccccc12 (configuration not stated) | inactive
